Source: PubChem BioAssay (NCI)
About 79,000 compounds went through this panel and 15% of them were active in at least one assay; those are over-represented in the sample as a whole. The source made the active and inactive calls. No stated cut-off is given here; in the data, active means growth inhibition above about 70%; inactive means the rest.

Key:
[1] = NCI Yeast Anticancer Drug Screen. Data for the rad52 strain (AID 147);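 further: 0% = growth of vehicle-treated control cultures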; conditions: S. cerevisiae rad52 mutant growth inhibition, active compounds read high
Summary of the method: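 Here a repair-compromised yeast strain receives each compound; its growth is then quantified and normalised to vehicle-only controls.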

[2] = NCI Yeast Anticancer Drug Screen. Data for the wt1 strain (AID 149);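 further: 0% = growth of vehicle-treated wt1 cultures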; conditions: S. cerevisiae wt1 strain (SPY 50644) growth inhibition, active compounds read high
Summary of the method: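 wt1 strain grown with compound or vehicle; inhibition taken from the growth difference.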

[3] = NCI Yeast Anticancer Drug Screen. Data for the rad50EPP+ strain (AID 151);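 further: 0% = growth of vehicle-treated control cultures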; conditions: S. cerevisiae rad50 mutant strain, active compounds read high
Summary of the method: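 Read-out is yeast growth inhibition relative to vehicle; cells used were the rad50EPP+ strain.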

[4] = NCI Yeast Anticancer Drug Screen. Data for the rad50 strain (AID 155);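 further: 0% = growth of vehicle-only cultures of the same strain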; conditions: S. cerevisiae rad50 strain growth inhibition, active compounds read high
Summary of the method: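 DNA repair mutant yeast, compound exposure, growth read-out; inhibition is taken relative to vehicle.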

[5] = NCI Yeast Anticancer Drug Screen. Data for the mec2-1 strain (AID 157); conditions: S. cerevisiae mec2-1 strain, active compounds read high
Summary of the method: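 Using mec2-1 yeast: add compound, measure growth, express inhibition versus vehicle-treated cultures.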

[6] = NCI Yeast Anticancer Drug Screen. Data for the sgs1 mgt1 strain (AID 161);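 further: 0% = growth of cultures given vehicle only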; conditions: S. cerevisiae sgs1 mgt1 strain, active compounds read high
Summary of the method: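 Growth of a repair-deficient yeast mutant was monitored after compound treatment and expressed as inhibition relative to vehicle-treated cultures.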

[7] = NCI Yeast Anticancer Drug Screen. Data for the CLN2oe strain (AID 163);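 further: 0% = growth of vehicle-only control cultures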; conditions: S. cerevisiae CLN2oe strain, active compounds read high
Summary of the method: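 Whole-cell yeast growth assay. A strain engineered for altered cell-cycle control received compound, and inhibition relative to vehicle-treated cultures was recorded.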

[8] = NCI Yeast Anticancer Drug Screen. Data for the cln2 rad14 strain (AID 165);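 further: 0% = growth equal to vehicle treated cultures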; conditions: S. cerevisiae cln2 rad14 strain, active compounds read high
Summary of the method: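 Yeast strain cln2 rad14, bearing defects in cell cycle control and DNA repair, serves as the test system; values reflect growth inhibition compared with vehicle.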

[9] = NCI Yeast Anticancer Drug Screen. Data for the bub3 strain (AID 167); conditions: S. cerevisiae bub3 mutant strain, active compounds read high
Summary of the method: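 In this screen, a yeast mutant lacking normal mitotic checkpoint function is challenged with compound. Relative growth versus vehicle gives the inhibition value.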

[10] = NCI Yeast Anticancer Drug Screen. Data for the wt2 strain (AID 169);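 further: 0% = growth of vehicle-treated yeast cultures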; conditions: S. cerevisiae wt2 strain growth inhibition, active compounds read high
Summary of the method: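 Treated yeast vs. vehicle-treated yeast: growth inhibition determined.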

[11] = NCI Yeast Anticancer Drug Screen. Data for the mlh1 strain (AID 171);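 further: 0% = growth of vehicle-treated control cultures of the same strain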; conditions: S. cerevisiae mlh1 strain growth inhibition, active compounds read high
Summary of the method: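 A yeast strain with a defined genetic lesion serves as the test organism. Cultures receive compound or vehicle, and growth is measured.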

[12] = NCI Yeast Anticancer Drug Screen. Data for the mlh1 rad18 strain (AID 175); conditions: S. cerevisiae mlh1 rad18 strain growth inhibition, active compounds read high
Summary of the method: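 Steps: expose repair-defective yeast to compound; measure growth; express inhibition against vehicle-treated controls.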

[13] = NCI Yeast Anticancer Drug Screen. Data for the rad18 strain (AID 177); conditions: S. cerevisiae rad18 mutant growth inhibition, active compounds read high
Summary of the method: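 Measured value is growth inhibition of a yeast strain bearing a DNA repair alteration, referenced to vehicle-treated cells.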

[14] = NCI Yeast Anticancer Drug Screen. Data for the mgt1 strain (AID 153); conditions: S. cerevisiae mgt1 mutant growth inhibition, active compounds read high
Summary of the method: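 Measured: inhibition of mgt1 yeast growth by compound, normalized to vehicle-treated cultures.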

[15] = NCI Yeast Anticancer Drug Screen. Data for the rad14 strain (AID 159);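 further: 0% = growth of vehicle-treated control cultures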; conditions: S. cerevisiae rad14 strain growth inhibition, active compounds read high
Summary of the method: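 DNA repair-defective yeast, compound-exposed; % growth inhibition derived by comparison with vehicle-treated controls.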

[16] = NCI Yeast Anticancer Drug Screen. Data for the sgs1 strain (AID 173);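 further: 0% = growth of vehicle-only control cultures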; conditions: S. cerevisiae sgs1 mutant, active compounds read high
Summary of the method: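 A genetically defined yeast mutant is incubated with the test compound, and its growth is compared to that of the same strain given vehicle.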

[17] = at 5.0 µM (retest, dose inferred, filed as 0.5)
[18] = at 50.0 µM (retest, dose inferred, filed as 5.0)

Measured: growth inhibition

Cc1ccccc1N=Cc1cc(Cl)ccc1O
active: [1]; at 100.0 µM 96% | [2]; at 100.0 µM 75% | [3]; at 100.0 µM 85% | [4]; at 100.0 µM 98% | [9]; at 100.0 µM 90% | [10]; at 100.0 µM 73% | [11]; at 100.0 µM 87% | [13]; at 100.0 µM 92%
inactive: [1]; at 1.2 µM -11% | [1]; at 3.7 µM -3% | [1]; at 11.0 µM 4% | [1]; at 33.0 µM 21% | [2]; at 1.2 µM -4% | [2]; at 3.7 µM -5% | [2]; at 11.0 µM -7% | [2]; at 33.0 µM 7% | [3]; at 1.2 µM 3% | [3]; at 3.7 µM 18% | [3]; at 11.0 µM 35% | [3]; at 33.0 µM 58% | [4]; at 1.2 µM -5% | [4]; at 3.7 µM -1% | [4]; [17] -74% | [4]; at 11.0 µM 10% | [4]; at 33.0 µM 44% | [4]; [18] 66% | [4]; at 50.0 µM 51.3% | [5]; at 1.2 µM 1% | [5]; at 3.7 µM -1% | [5]; [17] -7% | [5]; at 11.0 µM 1% | [5]; at 33.0 µM 2% | [5]; [18] 16% | [5]; at 50.0 µM 35.7% | [5]; at 100.0 µM 53% | [6]; [17] -13% | [6]; [18] 44% | [6]; at 50.0 µM 26.5% | [7]; at 1.2 µM 2% | [7]; at 3.7 µM 3% | [7]; at 11.0 µM 8% | [7]; at 33.0 µM 12% | [7]; at 100.0 µM 60% | [8]; [17] -32% | [8]; [18] -16% | [8]; at 50.0 µM -13.1% | [9]; at 1.2 µM -6% | [9]; at 3.7 µM -4% | [9]; [17] -68% | [9]; at 11.0 µM -1% | [9]; at 33.0 µM 16% | [9]; [18] -4% | [9]; at 50.0 µM 42% | [10]; at 1.2 µM -1% | [10]; at 3.7 µM 0% | [10]; at 11.0 µM -1% | [10]; at 33.0 µM 2% | [11]; at 1.2 µM 7% | [11]; at 3.7 µM -5% | [11]; at 11.0 µM 0% | [11]; at 33.0 µM 22% | [12]; [17] -73% | [12]; [18] 18% | [12]; at 50.0 µM 67% | [13]; at 1.2 µM -6% | [13]; at 3.7 µM 2% | [13]; at 11.0 µM 9% | [13]; at 33.0 µM 23%

CCCC/C([O-])=C1/C(=O)N(c2ccccc2)N=C1C.CCCC/C([O-])=C1/C(=O)N(c2ccccc2)N=C1C.[Cu+2]
inactive: [1]; at 1.2 µM 1% | [1]; at 3.7 µM 2% | [1]; at 11.0 µM 2% | [1]; at 33.0 µM 1% | [1]; at 100.0 µM -2% | [2]; at 1.2 µM 0% | [2]; at 3.7 µM -1% | [2]; at 11.0 µM -2% | [2]; at 33.0 µM -2% | [2]; at 100.0 µM -3% | [14]; at 1.2 µM -2% | [14]; at 3.7 µM -1% | [14]; at 11.0 µM 0% | [14]; at 33.0 µM 0% | [14]; at 100.0 µM -5% | [4]; at 1.2 µM 1% | [4]; at 3.7 µM 2% | [4]; [17] 28% | [4]; at 11.0 µM 2% | [4]; at 33.0 µM 1% | [4]; [18] 48% | [4]; at 50.0 µM -7.7% | [4]; at 100.0 µM 0% | [5]; at 1.2 µM -3% | [5]; at 3.7 µM -3% | [5]; [17] 10% | [5]; at 11.0 µM -6% | [5]; at 33.0 µM 1% | [5]; [18] 29% | [5]; at 50.0 µM -6.8% | [5]; at 100.0 µM -6% | [15]; at 1.2 µM 0% | [15]; at 3.7 µM 0% | [15]; at 11.0 µM -1% | [15]; at 33.0 µM -2% | [15]; at 100.0 µM -2% | [6]; [17] -2% | [6]; [18] 42% | [6]; at 50.0 µM -13.3% | [7]; at 1.2 µM -4% | [7]; at 3.7 µM -2% | [7]; at 11.0 µM 7% | [7]; at 33.0 µM 0% | [7]; at 100.0 µM 3% | [8]; [17] 27% | [8]; [18] 44% | [8]; at 50.0 µM 32.3% | [9]; at 1.2 µM -1% | [9]; at 3.7 µM -1% | [9]; [17] 26% | [9]; at 11.0 µM -4% | [9]; at 33.0 µM -2% | [9]; [18] 48% | [9]; at 50.0 µM -1% | [9]; at 100.0 µM -5% | [10]; at 1.2 µM 0% | [10]; at 3.7 µM 0% | [10]; at 11.0 µM -1% | [10]; at 33.0 µM -2% | [10]; at 100.0 µM -3% | [11]; at 1.2 µM 0% | [11]; at 3.7 µM -3% | [11]; at 11.0 µM -2% | [11]; at 33.0 µM -3% | [11]; at 100.0 µM -2% | [16]; at 1.2 µM 0% | [16]; at 3.7 µM -1% | [16]; at 11.0 µM -2% | [16]; at 33.0 µM -1% | [16]; at 100.0 µM -1% | [12]; [17] 6% | [12]; [18] 8% | [12]; at 50.0 µM -20.8% | [13]; at 1.2 µM -3% | [13]; at 3.7 µM -4% | [13]; at 11.0 µM -1% | [13]; at 33.0 µM -5% | [13]; at 100.0 µM -3%
